Assay outcomes from PubChem.
Rows were chosen to be rich in hits. Some 1.8% of all compounds tested hit in one or more screens of this group.
GRK2 inh – compounds blocking aptamer binding on GRK2 – biochemical, human GRK2, bead flow cytometry, HTS, primary screen; Beta-adrenergic receptor kinase 1 (Homo sapiens), P25098; FAM-aptamer displacement from GRK2; inhibition of aptamer binding, % at 10 µM; 330,000 tested, 0.59% active; AID 488847, 2010;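 active means inhibition of aptamer binding above 40%, roughly 3 SD of noise, on plates passing a quality check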;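 further: median bead fluorescence of bound FAM aptamer so fluorescent compounds give negative values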
DSG3 Ab inh – inhibitors of pemphigus antibody binding to DSG3, primary screen, biochemical, bead-based, flow cytometry, scFv-GFP; Desmoglein-3 (Homo sapiens), P32926; 310,000 tested, 0.48% active; binding (percent of control), % at 10 µM; DSG3-coupled beads, scFv-anti-DSG3-GFP binding; hits give low values;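 active means binding more than 3 SD below its plate's average and above zero; inconclusive means below that plate limit but binding exactly zero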;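 further: hits lower antibody fragment binding to DSG3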
HDAC3 inh – HDAC3 deacetylase inhibitors, primary screen, biochemical, fluorescence, cell-free homogeneous | Histone deacetylase 3 (Homo sapiens), O15379 | recombinant HDAC3, fluorogenic peptide/trypsin coupled | inhibition, % at 8.3 µM | 320,000 tested, 0.15% active; in the data active means inhibition above about 26%, passing the limit was not always enough; inconclusive means no clear call, values can overlap the other calls
LANA-H2A inh – blockers of LANA interaction with H2A/H2B – biochemical, FP readout, HTS, primary screen | AID 2629, 2010 | 320,000 tested, 0.6% active | cell-free LANA-H2A/H2B peptide, fluorescence polarization | inhibition, % (concentration not given with the values) | Protein LANA1 (Human herpesvirus 8 type P (isolate GK18)), Q9QR71; in the data active means inhibition mostly above about 10%, no sharp cut-off; inactive means mostly below about 6.7%
VLA-4 inh – inhibition in human VLA-4 binding assay, primary screen, VLA-4 allosteric modulator project, MLPCN library, flow cytometry, VLA-4 expressing cells. Integrin alpha-4 (Homo sapiens), P13612. ligand binding flow cytometry. AID 2557, 2010. 330,000 tested, 0.2% active. inhibition, % (about 7 µM as worked out from the volumes in the protocol)
PKD1 inh – inhibitors of human PKD1 kinase, biochemical, fluorescence polarization. PKD1 kinase fluorescence polarization assay. inhibition, % (concentration not given with the values). 200,000 tested, 0.056% active. Serine/threonine-protein kinase D1 (Homo sapiens), Q15139
VLA-4 allo CP – retest of VLA-4 allosteric modulators, confirmation, cell-based, cherry-picked plates, U937, HUTS-21 LIBS antibody; AID 2813, 2010; U937 cells, HUTS-21 LIBS mAb binding, flow cytometry; LDV ligand present at threefold Kd; 1,300 tested, 2% active; shares compounds with VLA-4 inh; inhibition, % at 6.7 µM; in the data active means inhibition above about 40%
Hits are given with their value. Unless noted, no stated cut-off is given here; in the data, active means inhibition above about 50%; inactive means the rest.

`Cn1cc(CNCC2CCCO2)c(-c2ccc(Oc3ccccc3)cc2)n1` (stereo unspecified) gave GRK2 inh inactive, DSG3 Ab inh inactive, HDAC3 inh inactive, LANA-H2A inh inactive, VLA-4 inh inactive and PKD1 inh inactive.
`Cc1ccc(C)c(N/C(N)=N/c2nc(C)cc(C)n2)c1` gave GRK2 inh inactive, DSG3 Ab inh inactive, HDAC3 inh inactive, LANA-H2A inh inactive, VLA-4 inh 54, PKD1 inh inactive and VLA-4 allo CP inactive.
Screening O=c1c2[nH]c3ccc(F)cc3c2ncn1C1CCCCC1 returned GRK2 inh inactive, DSG3 Ab inh inactive, HDAC3 inh inactive, LANA-H2A inh inactive, VLA-4 inh 96, PKD1 inh inactive and VLA-4 allo CP inactive.
`O=C(CCc1nc(-c2ccccc2)c(-c2ccccc2)o1)OCc1ccc(Cl)cc1` gave GRK2 inh inactive, DSG3 Ab inh inactive, HDAC3 inh inactive, LANA-H2A inh inactive, VLA-4 inh inactive and PKD1 inh inactive.
Screening CC[C@]12c3[nH]c4ccccc4c3CCN1C(=O)C(CC(=O)NCc1ccco1)C[C@@H]2C(=O)N1CCN(C(=O)C2CC2)CC1 (stereo partly specified) returned GRK2 inh inactive, DSG3 Ab inh inactive, HDAC3 inh inactive, LANA-H2A inh inactive, VLA-4 inh 58 and VLA-4 allo CP inactive.
`C[C@@H]1NS(=O)(=O)[C@H]2C[C@@H]3C=C[C@]2(O3)[C@H]1OC(=O)c1ccc(C(C)(C)C)cc1` gave GRK2 inh inactive, DSG3 Ab inh inactive, HDAC3 inh inactive, LANA-H2A inh inactive and VLA-4 inh inactive.
For CCOc1ccc(N(CC(=O)Nc2ccc(OC)cc2)S(=O)(=O)c2c(C)[nH]c(=O)[nH]c2=O)cc1 the results were GRK2 inh inactive, DSG3 Ab inh inactive, HDAC3 inh inactive, LANA-H2A inh inactive, VLA-4 inh 57, PKD1 inh inactive and VLA-4 allo CP inactive.
CCOC(=O)C1=C(C)C2C3C(=O)N(c4ccc(C)cc4C)C(=O)C3C1(C)C1C(=O)N(c3ccc(C)cc3C)C(=O)C21 (stereo unspecified) was read as GRK2 inh inactive, DSG3 Ab inh inactive, HDAC3 inh inactive, LANA-H2A inh inactive, VLA-4 inh inactive, PKD1 inh inactive and VLA-4 allo CP inactive.
`CCOC(=O)N1CCN(C(=O)CN(C)S(=O)(=O)c2ccc3c(c2)C(C)(C)C(=O)N3C)CC1` gave GRK2 inh inactive, HDAC3 inh inactive, LANA-H2A inh inactive, VLA-4 inh inactive, PKD1 inh inactive and VLA-4 allo CP inactive.
For COC(=O)c1cc(S(=O)(=O)N2CCN(c3cccc(OC)c3)CC2)cn1C the results were GRK2 inh inactive, HDAC3 inh inactive, LANA-H2A inh inactive and VLA-4 inh inactive.
Screening O=C1NCC(=O)N2CCC[C@@H]12 returned GRK2 inh inactive, DSG3 Ab inh inactive, HDAC3 inh inactive, LANA-H2A inh inactive, VLA-4 inh 54 and VLA-4 allo CP inactive.
Screening COc1ccc(NC(=O)Nc2ccc(F)cc2)cn1 returned GRK2 inh inactive, DSG3 Ab inh inactive, HDAC3 inh inactive, LANA-H2A inh inactive, VLA-4 inh inactive and VLA-4 allo CP inactive.
Screening Cc1ccc(-n2cc(CNCCc3ncc(C)[nH]3)c(-c3ccc(F)cc3)n2)cc1 returned GRK2 inh inactive, DSG3 Ab inh inactive, HDAC3 inh inactive, LANA-H2A inh inactive, VLA-4 inh inactive and PKD1 inh inactive.
`O=C(Nc1cccc(-c2nc3cccnc3s2)c1)C1c2ccccc2Oc2ccccc21` gave DSG3 Ab inh inactive and PKD1 inh inactive.
CCCCSc1nc2c(c(C(F)(F)F)c1C#N)CCC2 was read as GRK2 inh inactive, DSG3 Ab inh inactive, HDAC3 inh inactive, LANA-H2A inh inactive, VLA-4 inh 64, PKD1 inh inactive and VLA-4 allo CP inactive.
Screening Nc1nc(CN2CCN(c3ccccc3F)CC2)nc(Nc2ccccc2)n1 returned GRK2 inh inactive, DSG3 Ab inh inactive, HDAC3 inh inactive, LANA-H2A inh inactive, VLA-4 inh 76, PKD1 inh inactive and VLA-4 allo CP inactive.
Screening O=c1c2[nH]c3ccccc3c2ncn1CCCn1ccnc1 returned GRK2 inh inactive, DSG3 Ab inh inactive, HDAC3 inh inactive, LANA-H2A inh inactive, VLA-4 inh inactive and PKD1 inh inactive.
Cc1cc(C)cc(NC(=O)Nc2cccc(S(N)(=O)=O)c2)c1 was read as GRK2 inh inactive, DSG3 Ab inh inactive, HDAC3 inh inactive, LANA-H2A inh inactive and VLA-4 inh inactive.
Screening Cc1ccc(S(=O)(=O)N2[C@@H](c3ccc(F)cc3)C(C(=O)O)=C[C@H]2CC2CCCC2)cc1 returned GRK2 inh inactive, DSG3 Ab inh inactive, HDAC3 inh inactive, LANA-H2A inh inactive, VLA-4 inh inactive and VLA-4 allo CP inactive.
Nc1c(C(=O)C2CC2)sc2nc3c(cc12)CCC3 was read as GRK2 inh inactive, DSG3 Ab inh inactive, HDAC3 inh inactive, LANA-H2A inh inactive, VLA-4 inh inactive and PKD1 inh inactive.
For Cc1ccc(S(=O)(=O)N2[C@@H](c3cccc(C)c3)C(C(=O)O)=C[C@H]2CC2CCCC2)cc1 the results were GRK2 inh inactive, DSG3 Ab inh inactive, HDAC3 inh inactive, LANA-H2A inh inactive, VLA-4 inh inactive and VLA-4 allo CP inactive.
`Cc1ccc(-c2nn3c(C)nnc3c3ccccc23)cc1S(=O)(=O)NCc1ccco1` gave GRK2 inh inactive, DSG3 Ab inh inactive, HDAC3 inh inactive, LANA-H2A inh inactive, VLA-4 inh inactive, PKD1 inh inactive and VLA-4 allo CP inactive.
`COc1cccc(CNC(=O)C2CCN(Cc3cnn(-c4ccccc4)c3-n3cccc3)CC2)c1` gave GRK2 inh inactive, DSG3 Ab inh inactive, HDAC3 inh inactive, LANA-H2A inh inactive, VLA-4 inh inactive and PKD1 inh inactive.
`Cc1cc(C)nc(Sc2ncnc(N)c2[N+](=O)[O-])n1` gave GRK2 inh inactive, DSG3 Ab inh inactive, HDAC3 inh inactive, LANA-H2A inh inactive, VLA-4 inh inactive and PKD1 inh inactive.
For Cc1ccc(NC(=O)CN2C(=O)C3CCCCN3C(=O)c3ccccc32)cc1 (stereo unspecified) the results were GRK2 inh inactive, DSG3 Ab inh inactive, HDAC3 inh inactive, LANA-H2A inh inactive, VLA-4 inh inactive and PKD1 inh inactive.
O=C1Cc2cc(S(=O)(=O)Nc3ccc(N4CCOCC4)cc3)ccc2N1 was read as GRK2 inh inactive, DSG3 Ab inh inactive, HDAC3 inh inactive, LANA-H2A inh inactive, VLA-4 inh inactive and VLA-4 allo CP inactive.
